A short description of this assay: EMT-state selective cytotoxicity in co-culture – imaging, PC-3E GFP, TEM4-18 mCherry, primary screen (AID 1345086).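 For all read-outs here: cells exposed to compound for 72 h before imaging.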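 For red/green cell ratio (normalised): normalised mesenchymal count divided by normalised epithelial count so high means epithelial killing.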 Conditions: PC-3E GFP / TEM4-18 mCherry co-culture, imaging cell counts, at 1 µM; for red/green cell ratio (normalised): actives lie on both sides, counts scaled to control wells, 1 = unselective.
The mark [1] stands for this setting: measured here: epithelial PC-3E GFP cell survival.
The mark [2] stands for this setting: measured here: mesenchymal TEM4-18 mCherry cell survival.

Where “and” joins values, the source holds several entries; their conditions need not be identical. Equal entries are not always repeated. Calls of active or inactive are those of the source.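 Rule for the calls: active = compounds killing one labelled cell type while sparing the other, by normalised counts and ratio limits, not self-fluorescent; inactive = the rest.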

Regarding `CCOC(N)=O`, the red/green cell ratio (normalised) is 1.16 (inactive). For the same compound, under setting [1], the normalised cell number was 0.95. For the same compound, the normalised cell number under setting [2] stood at 1.1.

As to `Oc1c(I)cc(I)c2cccnc12`, the red/green cell ratio (normalised) is 1.31 (inactive). The normalised cell number under setting [1] stood at 1.01. Besides, under setting [2], the normalised cell number worked out at 1.32.

For the compound `NC(=NCCCCCCN=C(N)/N=C(\N)Nc1ccc(Cl)cc1)/N=C(\N)Nc1ccc(Cl)cc1`, the red/green cell ratio (normalised) was 1.05 (inactive). Also, the normalised cell number under setting [1] came out at 0.89. Also, under setting [2], the normalised cell number is 0.93.

In the case of `CCOC(=O)c1ccc(N)cc1`, the red/green cell ratio (normalised) is 1.23 (inactive). Under setting [1], the normalised cell number came to 1.07. This compound also displayed a normalised cell number under setting [2] of 1.31.

For the compound `C=CCc1ccc(O)c(OC)c1`, the red/green cell ratio (normalised) was 1.2 (inactive). Moreover, under setting [1], the normalised cell number stood at 0.95. Further, the normalised cell number under setting [2] turned out to be 1.13.

With `Nc1ccc(C(=O)O)c(O)c1`, the red/green cell ratio (normalised) is 0.88 (inactive). The normalised cell number under setting [1] stood at 1.36. The compound also had a normalised cell number under setting [2] of 1.19.

Consider `Cc1ccc(C(=O)C(C)CN2CCCCC2)cc1` (configuration not stated), for which the red/green cell ratio (normalised) is 1 (inactive). Besides, under setting [1], the normalised cell number is 1. The normalised cell number under setting [2] is 1.

Turning to `CN1C(C)(C)CCCC1(C)C`, the red/green cell ratio (normalised) is 0.96 (inactive). The compound further registered a normalised cell number under setting [1] of 1.09. This compound showed a normalised cell number under setting [2] of 1.05.

Turning to `CN(C)[C@@H]1C(=O)C(C(N)=O)=C(O)[C@@]2(O)C(=O)C3=C(O)c4c(O)ccc(Cl)c4[C@@H](O)[C@H]3C[C@@H]12`, the red/green cell ratio (normalised) was 0.96 (inactive) and 1.05 (inactive). Further, under setting [1], the normalised cell number was 1.09 and 1.32. For the same compound, the normalised cell number under setting [2] is 1.05 and 1.38.

Turning to `Cc1cc(-c2ccccc2)nnc1NCCN1CCOCC1`, the red/green cell ratio (normalised) is 1.08 (inactive). For the same compound, under setting [1], the normalised cell number is 1.01. Under setting [2], this compound returned a normalised cell number of 1.08.

As to `NC(Cc1ccc(Cl)cc1)C(=O)O` (configuration not stated), the red/green cell ratio (normalised) is 1.13 (inactive). The same compound yielded a normalised cell number under setting [1] of 0.99. Moreover, under setting [2], the normalised cell number turned out to be 1.12.

Consider `CC1(C)S[C@@H]2[C@H](NC(=O)C(C(=O)O)c3ccccc3)C(=O)N2[C@H]1C(=O)O` (some centres not stated), for which the red/green cell ratio (normalised) was 1.24 (inactive). Under setting [1], the normalised cell number amounted to 0.99. Besides, the normalised cell number under setting [2] came out at 1.23.

On to `CCCCC1C(=O)N(c2ccccc2)N(c2ccc(O)cc2)C1=O` (configuration not stated), for which the red/green cell ratio (normalised) is 1.01 (inactive). For the same compound, the normalised cell number under setting [1] is 1.07. Further, the normalised cell number under setting [2] was 1.08.

For the compound `CCCCCN(CCCCC)C(=O)C(CCC(=O)O)NC(=O)c1ccc(Cl)c(Cl)c1` (configuration not stated), the red/green cell ratio (normalised) was 0.82 (inactive). This compound also yielded a normalised cell number under setting [1] of 1.1. Further, the normalised cell number under setting [2] came to 0.9.

For `CN1CCC(OC(c2ccccc2)c2ccccc2)CC1`, the red/green cell ratio (normalised) was 1.14 (inactive). This compound also gave a normalised cell number under setting [1] of 1.05. The normalised cell number under setting [2] came to 1.2.

Turning to `CCCCc1nc(Cl)c(CO)n1Cc1ccc(-c2ccccc2-c2nn[nH]n2)cc1`, the red/green cell ratio (normalised) was 1.09 (inactive). The normalised cell number under setting [1] came out at 1.34. Under setting [2], the normalised cell number was found to be 1.46.

In the case of `O=C(O)CCCCCCCC(=O)O`, the red/green cell ratio (normalised) is 0.99 (inactive). In addition, under setting [1], the normalised cell number turned out to be 1.08. Under setting [2], this compound had a normalised cell number of 1.07.

As for `CC(=O)OCC1=C(C(=O)O)N2C(=O)[C@@H](NC(=O)Cc3cccs3)[C@H]2SC1`, the red/green cell ratio (normalised) is 1.02 (inactive). This compound showed a normalised cell number under setting [1] of 1.21. The same compound displayed a normalised cell number under setting [2] of 1.23.

`Cc1c[nH]c2ccccc12`: the red/green cell ratio (normalised) was 0.99 (inactive). For the same compound, the normalised cell number under setting [1] came out at 0.86. Further, the normalised cell number under setting [2] was 0.85.

On to `CCCCCCCCCCCCCCCCC(C(=O)O)C(O)(CC(=O)O)C(=O)O` (configuration not stated), for which the red/green cell ratio (normalised) is 1.03 (inactive). Also, the normalised cell number under setting [1] came out at 1. This compound had a normalised cell number under setting [2] of 1.03.

Take `NC(CS)C(=O)O` (configuration not stated): the red/green cell ratio (normalised) was 0.99 (inactive). The compound further displayed a normalised cell number under setting [1] of 1. In addition, under setting [2], the normalised cell number is 0.99.

Take `NC(=O)c1ccc([N+](=O)[O-])cc1Cl`: the red/green cell ratio (normalised) is 1.37 (inactive). Besides, the normalised cell number under setting [1] worked out at 0.87. Besides, the normalised cell number under setting [2] worked out at 1.19.

For `C[C@@H]1CN(c2c(F)c(F)c3c(=O)c(C(=O)O)cn(C4CC4)c3c2F)C[C@H](C)N1`, the red/green cell ratio (normalised) was 1.1 (inactive) and 1 (inactive). Moreover, the normalised cell number under setting [1] was 1.07 and 1.13. In addition, the normalised cell number under setting [2] is 1.18 and 1.13.

For `CCN(CC)C(=O)c1cccc(C)c1`, the red/green cell ratio (normalised) is 1.18 (inactive). Also, under setting [1], the normalised cell number stood at 1. This compound registered a normalised cell number under setting [2] of 1.19.

Take `CC(C)N=C(N)/N=C(\N)Nc1ccc(Cl)cc1`: the red/green cell ratio (normalised) was 1.08 (inactive). The same compound displayed a normalised cell number under setting [1] of 1.11. Under setting [2], this compound gave a normalised cell number of 1.2.

In the case of `O=C(CCBr)N1CCN(C(=O)CCBr)CC1`, the red/green cell ratio (normalised) was 1.19 (inactive). The compound further came in with a normalised cell number under setting [1] of 1.07. Under setting [2], the normalised cell number is 1.28.

For the compound `CCCCNc1ccc(C(=O)OCCN(C)C)cc1`, the red/green cell ratio (normalised) was 1.19 (inactive). The compound further had a normalised cell number under setting [1] of 1.07. Under setting [2], the normalised cell number worked out at 1.27.

For `Cc1c(Nc2ncccc2C(=O)O)cccc1C(F)(F)F`, the red/green cell ratio (normalised) was 1.03 (inactive) and 0.93 (inactive). Also, the normalised cell number under setting [1] was 1.09 and 1.11. The normalised cell number under setting [2] was 1.12 and 1.03.

In the case of `O=C1NCC2(CCN(CCc3ccccc3)CC2)O1`, the red/green cell ratio (normalised) is 0.97 (inactive). Further, the normalised cell number under setting [1] is 1.16. Also, the normalised cell number under setting [2] was 1.12.

Turning to `O=C1OCCN1/N=C/c1ccc([N+](=O)[O-])o1`, the red/green cell ratio (normalised) is 1.17 (inactive). The normalised cell number under setting [1] was 0.95. Under setting [2], this compound came in with a normalised cell number of 1.11.

Take `O=C(CCCN1CCN(c2ccccn2)CC1)c1ccc(F)cc1`: the red/green cell ratio (normalised) was 1.1 (inactive). In addition, the normalised cell number under setting [1] came out at 1.11. The compound further registered a normalised cell number under setting [2] of 1.22.

For `O=c1[nH]cnc2nc[nH]c12`, the red/green cell ratio (normalised) is 1.25 (inactive). Moreover, the normalised cell number under setting [1] was 0.95. The compound also had a normalised cell number under setting [2] of 1.18.

Regarding `CCCCOC(=O)c1ccc(N)cc1`, the red/green cell ratio (normalised) is 1.07 (inactive). Moreover, the normalised cell number under setting [1] is 0.97. The compound further came in with a normalised cell number under setting [2] of 1.04.

For the compound `Nc1ccc(C(=O)NCC(=O)O)cc1`, the red/green cell ratio (normalised) is 1.12 (inactive). This compound showed a normalised cell number under setting [1] of 1.03. Under setting [2], this compound came in with a normalised cell number of 1.15.

As to `C/C=C/c1ccc(OC)cc1`, the red/green cell ratio (normalised) was 1.24 (inactive). The compound further had a normalised cell number under setting [1] of 1.08. Besides, under setting [2], the normalised cell number worked out at 1.34.

Take `Cc1c(NC(=O)c2cccnc2)c(=O)n(-c2ccccc2)n1C`: the red/green cell ratio (normalised) was 1.04 (inactive). In addition, the normalised cell number under setting [1] was determined as 1.05. Also, under setting [2], the normalised cell number is 1.09.

Consider `Cc1ccc(C(C)C)cc2c(C)ccc1-2`, for which the red/green cell ratio (normalised) is 0.74 (inactive). In addition, the normalised cell number under setting [1] is 1.25. The normalised cell number under setting [2] stood at 0.92.

Take `CCCCC1C(=O)N(c2ccccc2)N(c2ccccc2)C1=O`: the red/green cell ratio (normalised) was 0.97 (inactive). For the same compound, the normalised cell number under setting [1] was found to be 1.22. Under setting [2], this compound came in with a normalised cell number of 1.19.

Consider `O=C(O)CCNC(=O)c1ccccc1`, for which the red/green cell ratio (normalised) is 0.71 (inactive). This compound also came in with a normalised cell number under setting [1] of 1.22. Also, under setting [2], the normalised cell number came to 0.87.
